Laboratory results from PubChem BioAssay (NCI).
Values joined by “and” are separate entries in the source; they are usually repeats but may differ in a detail not shown here. Identical values can stand only once. Compounds without any hit were thinned out: in the full panel of roughly 83,000, 20% have a hit.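 Growth was measured after 48 h exposure to one concentration of compound in 96-well plates. Values under 10 count as active.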 Active and inactive are the calls of the source.

Test system: MDA-MB-468 breast
Assay: NCI-60 one-dose screen, 48 h (100 = growth as untreated, 0 = no growth, -100 = all killed)
Conditions: 10 µM unless noted

**Q.** For O=C1/C(=C/N2N=C(c3ccc(Cl)cc3)CC2c2ccccc2O)SC(=S)N1c1cccc(C(F)(F)F)c1 (configuration not stated), which growth is on record?
**A.** Its growth is 62.2% (inactive).

**Q.** How did the growth turn out when CCCCC/C=C/CCC(=O)N[C@H]1[C@H](Oc2c3cc4cc2Oc2ccc(cc2Cl)[C@@H](O[C@@H]2O[C@H](CO)[C@@H](O)[C@H](O)[C@H]2NC(C)=O)[C@@H]2NC(=O)[C@H](NC(=O)[C@@H]4NC(=O)[C@H]4NC(=O)[C@@H](Cc5ccc(c(Cl)c5)O3)NC(=O)[C@@H](N)c3ccc(O)c(c3)Oc3cc(O)cc4c3)c3ccc(O)c(c3)-c3c(O[C@H]4O[C@H](CO)[C@@H](O)[C@H](O)[C@@H]4O)cc(O)cc3[C@H](C(=O)O)NC2=O)O[C@H](CO)[C@H](O)[C@@H]1O was run?
**A.** The growth was 110% (inactive).

**Q.** Which growth does the source give for CC1CCc2c(C(=O)Nc3ncc(Cc4cccc([N+](=O)[O-])c4)s3)csc2C1 (configuration not stated) here?
**A.** Its growth is 12.3% (inactive).

**Q.** Which growth does the source give for CC(=O)N(C)N=Nc1ccc(C)cc1 here?
**A.** The growth was 104% (inactive).

**Q.** For O=C(N/N=C/c1ccc2c(c1)OCO2)c1cnn2c1NC(c1ccccc1)C2 (configuration not stated), which growth is on record?
**A.** Its growth is 22.4% (inactive).

**Q.** Which growth does the source give for COc1ccc(C2CC(=O)Nc3c2c(C)nn3-c2nc3ccccc3[nH]2)cc1OC (configuration not stated) here?
**A.** The growth was 59.6% (inactive).

**Q.** With COc1ccc(C/C(C)=C(/c2ccc(OCCN(C)C)cc2)c2ccc(OC(=O)NCc3ccccc3)cc2)cc1 as the compound, how does the growth read?
**A.** Its growth is 67.6% (inactive).

**Q.** With COc1ccc(C(=O)c2sc3nc4c(c(C(F)(F)F)c3c2N)CN(C(C)=O)CC4)cc1OC as the compound, how does the growth read?
**A.** Its growth is 83.7% (inactive).

**Q.** COc1ccc(/C=C/c2nc(N3CCOCC3)c3nc(Cl)c(Cl)cc3n2)cc1OC was tested. Which growth did it give?
**A.** Its growth is 101% (inactive).

**Q.** For CC(=O)c1ccc2c(c1)N(CCCN1CCN(CCO)CC1)c1ccccc1S2, which growth is on record?
**A.** The growth was 92.3% (inactive) and -79% (active).

**Q.** How did the growth turn out when Cc1ccc2c(n1)C(=O)C(Cl)=C(Nc1cccc(C(F)(F)F)c1)C2=O was run?
**A.** Its growth is -65.2% (active).

**Q.** With N=C(N)c1ccc(-c2ccc(-c3ccc(Cl)cc3)s2)nc1 as the compound, how does the growth read?
**A.** Its growth is -56.4% (active).

**Q.** How did the growth turn out when NS(=O)(=O)c1ccc(CCn2c(SCC(=O)N/N=C/c3cccnc3)nc3ccccc3c2=O)cc1 was run?
**A.** The growth was 92.9% (inactive).

**Q.** Which growth does the source give for Cn1nc(C(F)(F)F)c(-c2cc(C(F)(F)F)cc(C(F)(F)F)c2)c1-c1ccc(OCc2ccc(Cl)cc2)cc1O here?
**A.** Its growth is -5% (active).

**Q.** Cc1ccc(C(=O)C2=Cc3cc4ccccc4n3Cc3cnnn32)cc1 was tested. Which growth did it give?
**A.** Its growth is 100% (inactive).

**Q.** For CC[C@@H](C)/C=C(C)/C=C/C(O)=C1\C(=O)N[C@@H](Cc2ccc(OC(=O)[C@@](OC)(c3ccccc3)C(F)(F)F)cc2)C1=O, which growth is on record?
**A.** The growth was 110% (inactive).

**Q.** For COc1ccc(-c2nc3sc(C)cn3c2/C=C/C(=O)c2cc(OC)c(OC)c(OC)c2)cc1, which growth is on record?
**A.** The growth was 25.5% (inactive).

**Q.** Which growth does the source give for CN(C)c1ccc(/C=c2\s/c(=C\C(=O)C(C)(C)C)[nH]c2=O)cc1 here?
**A.** Its growth is 109% (inactive).

**Q.** How did the growth turn out when COc1cccc(Cn2cc3c(c2)-c2oncc2CC3)c1 was run?
**A.** The growth was 1.66% (active).

**Q.** O=C(Nc1ccc(Cl)c(C(F)(F)F)c1)c1ccc(Nc2ccc(Cl)nn2)cc1 was tested. Which growth did it give?
**A.** Its growth is 41.3% (inactive).

**Q.** With Clc1ccc(-c2nc(NCCc3ccccc3)nc3c(NCCc4ccccc4)cnn23)cc1 as the compound, how does the growth read?
**A.** Its growth is 47.8% (inactive).

**Q.** Which growth does the source give for O=C(CO[N+](=O)[O-])Nc1ccc(C(=O)/C=C/c2ccc3c(c2)OCO3)cc1 here?
**A.** The growth was 91.9% (inactive).

**Q.** For CCOC(=O)c1sc2nc(-c3cc(OC)c(OC)c(OC)c3)nc(N3CCOCC3)c2c1C, which growth is on record?
**A.** Its growth is 11.3% (inactive).

**Q.** For COc1cc(-c2csc(NC(=O)Nc3cc(Cl)cc(Cl)c3)n2)cc(OC)c1OC, which growth is on record?
**A.** The growth was -6.75% (active).

**Q.** How did the growth turn out when O=c1[nH]c(Sc2sc3ccc(Cl)cc3c2CBr)nc(=S)[nH]1 was run?
**A.** Its growth is 19.1% (inactive).

**Q.** CC1=CC(=O)C(C(C)C)=CC1=Nc1cc(Br)c(O)c(Br)c1 was tested. Which growth did it give?
**A.** Its growth is 44.7% (inactive).

**Q.** For CC1=CC[C@@H]2CC[C@]3(C)[C@H](CC[C@@H]4[C@@]5(C)CCCNC(C)(C)[C@@H]5CC[C@]43C)[C@H]2[C@@H]1C, which growth is on record?
**A.** The growth was -47.2% (active).

**Q.** With O=C(N/N=C/c1ccccc1O)C(O)(c1ccccc1)c1ccccc1 as the compound, how does the growth read?
**A.** The growth was 38.2% (inactive).

**Q.** Which growth does the source give for O=C(CCCN1C(=O)/C(=C/c2ccccc2F)SC1=S)N1CCOCC1 here?
**A.** The growth was 55.7% (inactive).

**Q.** For COc1cc(C2CC(c3cccc(Nc4ccncc4)c3)=NN2C(C)=O)cc(OC)c1OC (configuration not stated), which growth is on record?
**A.** Its growth is 86.6% (inactive).

**Q.** How did the growth turn out when CN1/C(=C\C(I)C(I)C2=[N+](C)c3ccccc3C2(C)C)C(C)(C)c2ccccc21 (configuration not stated) was run?
**A.** The growth was -17.6% (active).

**Q.** With CCc1c2c(nc3ccc(OC(=O)N4CCC(N5CCCCC5)CC4)cc13)-c1cc3c(c(=O)n1C2)COC(=O)[C@]3(O)CC as the compound, how does the growth read?
**A.** The growth was -31.2% (active).
